What all share (test): NCI-60 one-dose screen, 48 h (100 = growth as untreated, 0 = no growth, -100 = all killed)
Holding throughout (conditions): 10 µM unless noted

Test [1] has as its system SR leukemia.
Test [2] has as its system RPMI-8226 leukemia.
The subject of test [3] is OVCAR-8 ovarian.
For test [4], the system named is OVCAR-4 ovarian.
For test [5], the system named is SK-OV-3 ovarian.
Test [6] has as its system IGROV1 ovarian.
For test [7], the system named is HS 578T breast.
For test [8], the system named is OVCAR-5 ovarian.
Test [9] relates to OVCAR-3 ovarian.
The test system of test [10] is NCI/ADR-RES ovarian.

The panel holds about 83,000 compounds, 20% with a hit somewhere; the sample as a whole holds those more often.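 How to read the values: 0–100, growth inhibition (40 = 60% inhibited); 0, no net growth; -100 to 0, cell death (-40 = 40% of starting cells died; -100 = all dead).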 Values without a mark were called inactive. Calls of active or inactive are those of the source. Rule for the calls: active = growth percent below 10; inactive = the rest.

Take `CCCCOC(=O)OCc1cc(=O)c(O)co1`: the growth in test [1] was 104%; in [2], 106%; in test [3], 102%; in test [4], 104%; in test [5] it was 105%; in test [6], 110%. Also, the growth in test [7] was 101%.
As to `CC(C)NC1CCC(Nc2ccnc3cc(Cl)ccc23)CC1` (stereo unspecified), the growth in [1] was 84%; in test [3], 91.7%; in test [8], 104%; in [4] it was 79.5%; in test [5], 93%; in test [6], 109%. The figures for the growth in [9], in test [7] and in [10] were 109%, 96.6% and 108%, respectively.
`COc1cccc(CNc2ncnc3c2ncn3C2OC(CO)C(O)C2O)c1O` (stereo unspecified): the growth is -9.69% (active) in test [1]; 6.83% (active) in test [3]; 9.68% (active) in test [8]; 11.3% in [4]; -61.5% (active) in test [5]; -23.4% (active) in test [6]. The growth is -0.409% (active) in [9], -27% (active) in test [7] and 2.34% (active) in test [10].
Consider `COCCn1cc(-c2nc(-c3cc4cccnc4n3CCOC)cs2)c2cc(OC)ccc21`, for which the growth is 36.3% in test [1]; 61.1% in test [3]; 23.6% in [8]; 20% in test [4]; 73.4% in test [5]; 30.8% in [6]. Further, the growth is 4.62% (active) in test [9], 58% in [7] and 58.3% in [10].
With `O=C1/C(=C\c2cn(-c3ccccc3)nc2-c2ccc(-c3cccs3)cc2)CCc2ccccc21`, the growth in test [1] is 15.9%; in test [3] it was 82.5%; in test [8], 94.9%; in test [4], 75.1%; in test [5], 86.7%; in test [6] it was 56.5%. The results for the growth in test [9], in test [7] and in [10] were 47.3%, 81.8% and 35.5%, respectively.
With `C1=CN2CC(c3ccccc3)=NNC2c2ccccc21` (stereo unspecified), the growth in [1] is 97%; in test [3], 92%; in test [8], 106%; in test [4], 83%; in [5], 92.2%; in test [6], 22.8%. Besides, the growth in test [7] is 86.7%; in test [10], 80.6%.
`Cn1c(O)c(C=NCCN=Cc2c(O)n(C)c(=O)n(C)c2=O)c(=O)n(C)c1=O`: the growth in test [1] is -21.9% (active); in test [3], 103%; in test [4], 112%; in [5], 107%; in [6], 106%; in test [9], 102%. Further, the growth in [7] was 112%; in [10], 104%.
Regarding `Cn1c(=O)c2[nH]c(N/N=C/c3ccccc3Br)nc2n(C)c1=O`, the growth is 89.7% in [1]; 112% in test [3]; 89.5% in [8]; 117% in test [4]; 117% in test [5]; 101% in [6]. The figures for the growth in test [9], in [7] and in test [10] were 119%, 161% and 104%, respectively.
For `Cc1ccc(-c2nc3nc(-c4ccc(F)cc4)nc(N4CCNCC4)c3o2)cc1`, the growth in test [2] was -47.2% (active); in test [3], -50.1% (active); in test [8], -14.6% (active); in test [4], -77.1% (active); in test [5], 107%; in [6], 42%. For the same compound, the growth in test [7] was -5.74% (active); in [10], -19.1% (active).

(Values after PubChem BioAssay (NCI).)
